# KB-3-1 tox: KB-3-1 parental cell cytotoxicity. KB-3-1 viability, CellTiter-Glo ATP luminescence, 72 h. Potency, µM (doses to about 46.1 µM), hits mostly cytotoxic. 400,000 compounds, 1.4% hits. AID 1347075; also: nearly all actives have a fitted effect of over 60% in size
#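 Parental KB-3-1 viability, qHTS format: 72 h compound exposure, 37 °C; CellTiter-Glo; media-only wells and DMSO plates as controls; concentration-effect fits on corrected data.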
# HepG2 tox-1: counter-screen for TGF-b inhibitors: cytotoxicity in HepG2 cells; 410,000 compounds, 0.76% hits; HepG2 CAGA-GFP viability, ATP luminescence, 18 h; Potency, µM (series often up to 46.1 µM), most hits filed as cytotoxic
#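 CellTiter-Glo luminescence gave cytotoxicity after 18 hours at 37 degrees C. The cells were HepG2 CAGA-GFP in 1% FBS DMEM, stimulated with 500 pg/mL TGF-beta after compound addition. %Activity was normalised to no-cell wells (complete cell-killing) and DMSO (no toxicity), and curves were fitted and classified.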
# KB-V1 cytotox: KB-V1 MDR subline cytotoxicity; 400,000 compounds, 3.4% hits; AID 1347076; KB-V1 MDR cells viability, CellTiter-Glo, 72 h; Potency, µM (series often up to 46.1 µM), actives largely listed as cytotoxic; also: nearly all actives have a fitted effect of over 60% in size
#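 Compound-treated KB-V1 multidrug-resistant cells, 72 h, 37 degrees C; viability by CellTiter-Glo. Fitted qHTS curves give the values.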
# S2 tox: reduces viability in counter-screen for ATXN expression inhibitors | S2 cells (HEK-293 line with an ATXN2-luciferase reporter) viability, CellTiter-Fluor protease fluorescence, 24 h | Potency, µM (series often up to 56.7 µM), hits mostly cytotoxic | 400,000 compounds, 0.49% hits | AID 651635; also: nearly all actives have a fitted effect of over 40% in size
# ATXN2 expr inh: ATXN2 expression inhibition. AID 1745845. 360,000 compounds, 0.72% hits. HEK-293 ATXN2-luciferase reporter, luminescence, 24 h. Potency, µM (series often up to 57 µM), most hits filed as inhibitors; also: nearly all actives have a fitted effect of over 55% in size
#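 qHTS (up to 57 uM final) was run with 24 h compound exposure of reporter cells at 37 °C. Each well was multiplexed: SteadyGlo luminescence measured ATXN2-luciferase expression after a fluorogenic Gly-Phe-AFC viability readout (25 uM final).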
# TGFb inhibitor: inhibitors of TGF-b signaling | 410,000 compounds, 1.2% hits | HepG2 CAGA-GFP TGF-b/SMAD3 reporter, GFP fluorescence, 18 h; TGF-beta stimulated, 500 pg/mL final | Potency, µM (doses to about 46.1 µM), most hits filed as inhibitors; also: nearly all actives have a fitted effect of over 65% in size
#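 HEPG2 CAGA-GFP reporter cells (1000/well, DMEM with 1% FBS) received compounds, then recombinant TGF-beta at 500 pg/mL final for 18 hours at 37 degrees C. Per-cell GFP summed per well was normalised to unstimulated and stimulated DMSO controls before curve fitting.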
# TGFb confirm: confirmation of TGF-b signaling inhibitors in HepG2 reporter cells | HepG2 CAGA-GFP TGF-b reporter, GFP fluorescence, 18 h; cells stimulated with TGF-beta, 500 pg/mL | shares compounds with TGFb inhibitor | 1,600 compounds, 63% hits | AID 720534 | Potency, µM (doses to about 46.1 µM), usual class: inhibitors; also: nearly all actives have a fitted effect of over 65% in size
# HepG2 tox-2: toxic to HepG2 cells in TGF-b counterscreen; shares compounds with TGFb inhibitor; HepG2 CAGA-GFP viability, ATP luminescence, 18 h; cells stimulated with TGF-beta, 500 pg/mL; Potency, µM (top dose mostly 46.1 µM), most hits filed as inhibitors; 1,600 compounds, 27% hits; also: nearly all actives have a fitted effect of over 70% in size
# CCL64 TGFb inh: orthogonal confirmation of TGF-b inhibitors in CCL64 cells; shares compounds with TGFb inhibitor; CCL64 CAGA-GFP reporter, TGF-b stimulated, GFP fluorescence, 18 h; Potency, µM (doses to about 46.1 µM), hits mostly inhibitors; 1,600 compounds, 41% hits; AID 720536; also: nearly all actives have a fitted effect of over 65% in size
# COP TGFb inh: validation of TGF-b inhibitors in HepG2 COP promoter reporter | shares compounds with TGFb inhibitor | HepG2 COP-GFP TGF-b reporter, GFP fluorescence, 18 h; cells stimulated by added recombinant TGF-beta | Potency, µM (titrated, usually from 46.1 µM), actives largely listed as inhibitors | 1,600 compounds, 3% hits; also: nearly all actives have a fitted effect of over 70% in size
# Numbers stand for hits; 0 = inactive; ? = inconclusive; - = not tested or not shown. The list is not random: actives were taken first. Their share in the collection is about 5.9%. Calls follow the shape of the dose curve; as a rule, active = well fitted curve in the direction sought with a large enough effect; inconclusive = small, poorly fitted or top-dose-only effect, or another doubt; inactive = no such curve, though single readings can be large; an effect the other way counts as inactive or inconclusive.
SMILES,KB-3-1 tox,HepG2 tox-1,KB-V1 cytotox,S2 tox,ATXN2 expr inh,TGFb inhibitor,TGFb confirm,HepG2 tox-2,CCL64 TGFb inh,COP TGFb inh
COc1cc(OC)c(Nc2nc3ccccc3c3nncn23)cc1Cl,0,0,0,0,0,0,-,-,-,-
OC(COC(c1ccccc1)c1ccccc1)CN1CCN(c2cccc(Cl)c2)CC1 (stereo not drawn),0,0,0,?,0,16µM,18µM,?,?,0
CCNC(=O)C1(C)CCN(Cc2ccc(C#N)cc2)C1 (stereo not drawn),0,0,0,0,0,0,-,-,-,-
Cc1ccc2c(c1)C=CC(C#N)N2C(=O)Oc1ccccc1 (stereo not drawn),0,0,0,0,-,0,-,-,-,-
O=C(NCC1Cc2cccc(-c3ncccn3)c2O1)C1CCOC1 (stereo not drawn),-,-,-,0,-,-,-,-,-,-
COc1cc(C2Oc3ccccc3C=C2[N+](=O)[O-])cc(OC)c1OC (stereo not drawn),?,5.6µM,?,16µM,-,3.2µM,21µM,18µM,4.1µM,?
CCCC(=O)N1CCN(c2ccc(NC(=O)c3ccc([N+](=O)[O-])o3)cc2Cl)CC1,?,11µM,?,0,?,5.6µM,3.7µM,13µM,23µM,?
CC1(C)C[C@H](O)[C@]2(CO)CC[C@]3(C)C(=CCC4[C@@]5(C)CC[C@H](O)C(C)(C)C5CC[C@]43C)[C@@H]2C1 (stereo partly drawn),0,0,0,0,0,0,-,-,-,-
Cc1cccc(C)c1N(CC(=O)Nc1cc(Cl)ccc1Oc1ccccc1)S(C)(=O)=O,0,0,0,0,0,?,?,0,0,0
Cc1cccc(NC(=O)/C=C/c2ccc([N+](=O)[O-])s2)c1,5.8µM,0,4.6µM,8.9µM,8.9µM,?,?,5.2µM,2.6µM,0
CCCCn1c(NC(=O)c2ccc(Br)o2)c(S(=O)(=O)c2ccccc2)c2nc3ccccc3nc21,?,0,?,0,0,0,-,-,-,-
CC(=O)N1CCCc2cc(S(=O)(=O)N(C)CC(=O)Nc3ccc(C)cc3C)ccc21,0,0,?,?,0,0,-,-,-,-
O=C(Nc1ccc(Cn2cccn2)cc1)c1ccc(COc2ccc(Br)cc2)cc1,0,0,0,0,0,0,-,-,-,-
CC(=O)n1nc(-c2ccncc2)nc1SCC(=O)Nc1cccc(Cl)c1,0,0,0,0,0,4µM,3.7µM,0,7.3µM,0
CCCCNC(=O)c1c(-c2ccccc2)c(-c2ccccc2)nn(C)c1=O,-,0,-,-,-,0,-,-,-,-
CN(C)c1ncnc2c1ncn2C1OC(CO)C(O)C1O (stereo not drawn),8.2µM,0,?,?,0,0.63µM,0.65µM,5.8µM,?,0
O=C(CN1C2CCCC1CC(NC(=O)C1CCCCC1)C2)Nc1ccccc1C(F)(F)F (stereo not drawn),0,0,?,?,?,?,18.4µM,?,?,0
Clc1ccc(CSc2cnnc3ccccc23)cc1Cl,0,0,0,0,0,0,-,-,-,-
